What all share (experiment): universal protein binding microarray (PBM); transcription factors of Arabidopsis thaliana; high values mean tight binding
Holding throughout (settings): protein: recombinant; tags: GST; chain copies: 2; dsDNA, one strand shown

The target in one assay is T1, GST-ANAC092(1-176) (Arabidopsis thaliana, UniProt Q9FKA0 1-176).
T1 sequence: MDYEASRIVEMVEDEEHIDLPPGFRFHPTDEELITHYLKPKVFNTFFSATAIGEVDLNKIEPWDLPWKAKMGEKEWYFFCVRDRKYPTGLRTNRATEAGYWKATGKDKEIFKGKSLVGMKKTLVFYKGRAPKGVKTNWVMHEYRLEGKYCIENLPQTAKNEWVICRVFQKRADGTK
In short, it runs like this: (§1)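 Binding is expressed as the normalised enrichment score (E-score). Proteins carrying a GST tag, whether NAC-domain, full-length or DNA-binding-domain forms, were induced in cells, and zinc acetate was added for zinc-finger proteins. After purification on glutathione–Sepharose 4B and quantification by A280 or anti-GST western blot, each was applied in duplicate at 200 to 500 nM final to custom all-10-mer Agilent 4 × 180K arrays made double-stranded by primer extension. Gapped and ungapped 8-mers were scored.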

Another assay addresses T2, GST-ANAC019 NAC domain (Arabidopsis thaliana, UniProt Q9C932 14-162).
T2 sequence: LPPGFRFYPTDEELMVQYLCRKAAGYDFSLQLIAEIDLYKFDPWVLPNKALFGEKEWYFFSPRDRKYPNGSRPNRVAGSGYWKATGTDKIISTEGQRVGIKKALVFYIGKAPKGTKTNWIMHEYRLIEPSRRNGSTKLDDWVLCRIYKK
The method, boiled down: as §1

The next assay deals with T3, GST-ANAC055(1-171) (Arabidopsis thaliana, UniProt Q9LDY8 1-171).
T3 sequence: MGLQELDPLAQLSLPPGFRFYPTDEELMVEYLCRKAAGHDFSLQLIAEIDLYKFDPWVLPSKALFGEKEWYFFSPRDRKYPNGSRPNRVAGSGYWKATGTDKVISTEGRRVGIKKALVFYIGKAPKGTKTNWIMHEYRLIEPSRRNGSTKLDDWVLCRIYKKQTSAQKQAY
In short, it runs like this:
as §1

In another assay the target is T4, GST-ATAF1 NAC domain (Arabidopsis thaliana, UniProt Q39013 7-158).
T4 sequence: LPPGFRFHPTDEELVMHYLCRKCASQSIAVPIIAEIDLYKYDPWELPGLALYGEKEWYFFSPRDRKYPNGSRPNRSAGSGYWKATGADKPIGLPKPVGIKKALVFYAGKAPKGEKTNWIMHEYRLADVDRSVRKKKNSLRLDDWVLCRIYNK
In short, it runs like this: as §1

The target of assay [1] is T5, GST-ANAC092(1-285) full length (Arabidopsis thaliana, UniProt Q9FKA0 1-285).
T5 sequence: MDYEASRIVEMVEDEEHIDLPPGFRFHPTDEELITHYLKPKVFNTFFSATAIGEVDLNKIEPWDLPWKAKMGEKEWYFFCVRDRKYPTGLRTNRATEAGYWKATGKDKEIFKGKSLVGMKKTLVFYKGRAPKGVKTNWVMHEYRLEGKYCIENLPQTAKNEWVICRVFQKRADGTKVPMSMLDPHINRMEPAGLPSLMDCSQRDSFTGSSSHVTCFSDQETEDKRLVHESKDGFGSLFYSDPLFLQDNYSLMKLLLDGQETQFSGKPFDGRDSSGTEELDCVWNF
In short, it runs like this:
as §1

For another assay, the target named is T6, GST-NAP(1-166) (Arabidopsis thaliana, UniProt O49255 1-166).
T6 sequence: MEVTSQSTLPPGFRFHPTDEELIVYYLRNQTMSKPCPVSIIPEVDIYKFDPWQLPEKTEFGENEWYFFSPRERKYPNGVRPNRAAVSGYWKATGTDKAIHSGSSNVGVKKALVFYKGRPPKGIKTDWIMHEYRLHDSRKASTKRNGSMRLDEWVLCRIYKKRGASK
In short, it runs like this: as §1

A further assay has as its target T7, GST-NST2(1-184) (Arabidopsis thaliana, UniProt Q9M274 1-184).
T7 sequence: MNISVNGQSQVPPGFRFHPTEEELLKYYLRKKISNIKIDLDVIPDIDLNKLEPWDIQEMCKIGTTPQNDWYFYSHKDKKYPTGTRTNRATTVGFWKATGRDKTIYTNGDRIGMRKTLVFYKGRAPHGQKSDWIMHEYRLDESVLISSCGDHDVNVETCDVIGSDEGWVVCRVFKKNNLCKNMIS
In short, it runs like this:
as §1

Another assay has as its target T8, GST-SND1(1-203) (Arabidopsis thaliana, UniProt Q9LPI7 1-203).
T8 sequence: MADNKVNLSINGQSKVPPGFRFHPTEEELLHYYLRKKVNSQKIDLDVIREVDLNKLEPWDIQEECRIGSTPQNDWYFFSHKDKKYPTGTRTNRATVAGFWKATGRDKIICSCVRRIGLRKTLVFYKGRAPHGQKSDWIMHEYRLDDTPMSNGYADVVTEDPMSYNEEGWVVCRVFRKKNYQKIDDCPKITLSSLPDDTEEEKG
In short, it runs like this: as §1

A further assay has as its target T9, GST-VND3 NAC domain (Arabidopsis thaliana, UniProt Q9FH59 12-162).
T9 sequence: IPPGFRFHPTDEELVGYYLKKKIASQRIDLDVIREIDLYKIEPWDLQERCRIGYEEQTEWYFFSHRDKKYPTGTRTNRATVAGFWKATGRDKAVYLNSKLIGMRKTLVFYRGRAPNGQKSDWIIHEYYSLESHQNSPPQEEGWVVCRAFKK
In short, it runs like this: as §1

A further assay concerns the target T10, GST-VND7 NAC domain (Arabidopsis thaliana, UniProt Q9C8W9 9-158).
T10 sequence: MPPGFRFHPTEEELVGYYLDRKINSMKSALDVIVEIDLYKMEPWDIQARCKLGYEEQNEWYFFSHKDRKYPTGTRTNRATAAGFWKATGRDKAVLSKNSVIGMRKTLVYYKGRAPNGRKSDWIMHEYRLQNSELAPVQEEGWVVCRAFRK
In short, it runs like this: as §1

Consider ACACGTAA, for which the binding signal in the assay with GST-ANAC092(1-176) was determined as 0.481 E-score; with GST-ANAC019 NAC domain, 0.477 E-score; with GST-ANAC055(1-171), 0.469 E-score; with GST-ATAF1 NAC domain, 0.439 E-score; in [1], 0.481 E-score; with GST-NAP(1-166), 0.465 E-score. The binding signal with GST-NST2(1-184) turned out to be 0.316 E-score; with GST-SND1(1-203), 0.288 E-score; with GST-VND3 NAC domain, 0.461 E-score; with GST-VND7 NAC domain, 0.476 E-score.
Turning to ACACGTAT, the binding signal with GST-ANAC092(1-176) came out at 0.289 E-score; in the assay with GST-ANAC019 NAC domain it was 0.406 E-score; in the assay with GST-ANAC055(1-171), 0.342 E-score; with GST-ATAF1 NAC domain, 0.312 E-score; in assay [1], 0.369 E-score; with GST-NAP(1-166) it was 0.387 E-score. Besides, the binding signal in the assay with GST-NST2(1-184) came to 0.19 E-score; with GST-SND1(1-203) it was 0.139 E-score; in the assay with GST-VND3 NAC domain, 0.38 E-score; with GST-VND7 NAC domain, 0.381 E-score.
ATTTCGTG: the binding signal was found to be 0.389 E-score with GST-ANAC092(1-176); 0.174 E-score with GST-ANAC019 NAC domain; 0.22 E-score with GST-ANAC055(1-171); 0.154 E-score in the assay with GST-ATAF1 NAC domain; 0.422 E-score in [1]; 0.133 E-score with GST-NAP(1-166). Also, the binding signal is 0.136 E-score in the assay with GST-NST2(1-184), 0.109 E-score with GST-SND1(1-203), 0.191 E-score in the assay with GST-VND3 NAC domain and 0.157 E-score in the assay with GST-VND7 NAC domain.
As for CGTACACG, the binding signal in the assay with GST-ANAC092(1-176) was determined as 0.337 E-score; in the assay with GST-ANAC019 NAC domain, 0.221 E-score; in the assay with GST-ANAC055(1-171), 0.287 E-score; in the assay with GST-ATAF1 NAC domain, 0.278 E-score; in assay [1] it was 0.403 E-score; with GST-NAP(1-166) it was 0.288 E-score. The binding signal in the assay with GST-NST2(1-184) was determined as 0.0623 E-score; with GST-SND1(1-203) it was 0.0837 E-score; in the assay with GST-VND3 NAC domain, 0.317 E-score; with GST-VND7 NAC domain, 0.3 E-score.
As to ACACGCAT, the binding signal came to 0.462 E-score with GST-ANAC092(1-176); 0.346 E-score with GST-ANAC019 NAC domain; 0.335 E-score with GST-ANAC055(1-171); 0.292 E-score with GST-ATAF1 NAC domain; 0.468 E-score in assay [1]; 0.332 E-score in the assay with GST-NAP(1-166). Moreover, the binding signal with GST-NST2(1-184) was found to be 0.242 E-score; with GST-SND1(1-203) it was 0.295 E-score; with GST-VND3 NAC domain, 0.351 E-score; with GST-VND7 NAC domain, 0.33 E-score.
GCACGCAA: the binding signal in the assay with GST-ANAC092(1-176) turned out to be 0.492 E-score; in the assay with GST-ANAC019 NAC domain, 0.458 E-score; with GST-ANAC055(1-171) it was 0.396 E-score; with GST-ATAF1 NAC domain, 0.277 E-score; in assay [1], 0.493 E-score; in the assay with GST-NAP(1-166), 0.423 E-score. Also, the binding signal with GST-NST2(1-184) came out at 0.405 E-score; with GST-SND1(1-203), 0.456 E-score; in the assay with GST-VND3 NAC domain, 0.438 E-score; with GST-VND7 NAC domain it was 0.431 E-score.
Regarding GCGTACGC, the binding signal amounted to 0.402 E-score with GST-ANAC092(1-176); 0.287 E-score with GST-ANAC019 NAC domain; 0.265 E-score with GST-ANAC055(1-171); 0.16 E-score with GST-ATAF1 NAC domain; 0.418 E-score in assay [1]; 0.226 E-score with GST-NAP(1-166). The binding signal in the assay with GST-NST2(1-184) worked out at 0.251 E-score; with GST-SND1(1-203), 0.288 E-score; with GST-VND3 NAC domain, 0.0861 E-score; in the assay with GST-VND7 NAC domain, 0.346 E-score.
With CACGTCAC, the binding signal with GST-ANAC092(1-176) is 0.445 E-score; in the assay with GST-ANAC019 NAC domain it was 0.4 E-score; with GST-ANAC055(1-171), 0.396 E-score; in the assay with GST-ATAF1 NAC domain, 0.374 E-score; in [1], 0.464 E-score; with GST-NAP(1-166), 0.344 E-score. Also, the binding signal in the assay with GST-NST2(1-184) stood at 0.217 E-score; with GST-SND1(1-203) it was 0.328 E-score; with GST-VND3 NAC domain it was 0.362 E-score; in the assay with GST-VND7 NAC domain, 0.395 E-score.
